Data as given in PubChem BioAssay (EPA / NIEHS).
Records with an inconclusive call do not appear. Active and inactive are the calls of the source. The calls were made as follows, unless noted: active = hit-call score of the fitted dose curve at least 0.9, where 1 is the maximum; inconclusive = response in the unintended direction; inactive = score below 0.9.

Columns and labels:
[1] = target: Glucocorticoid receptor (Homo sapiens) (UniProt P04150); assay: ATG_GR_TRANS: Attagene TRANS-FACTORIAL HepG2 Assay for human Glucocorticoid Receptor (GR) (AID 2282978); conditions: HepG2 Attagene TRANS GR reporter, mRNA transcription;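 also: activators score as hits since higher reporter transcript over DMSO is fitted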
Method in brief: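 HepG2 cells transiently transfected with GAL4-UAS reporter units and exogenous GR-Gal4 chimera, dosed 24 h. Reporter mRNA by RT-PCR, FAM labeling, HpaI digest and capillary electrophoresis; gain-of-signal fit versus DMSO.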

[2] = target: human Peroxisome Proliferator-activated Receptor delta (PPARd), PPARD (gene 5467) (UniProt Q03181); assay: ATG_PPARd_TRANS: Attagene TRANS-FACTORIAL HepG2 Assay for human Peroxisome Proliferator-activated Receptor delta (PPARd) (AID 2283002)
Method in brief: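 HepG2 cells transiently transfected with multiplexed GAL4-UAS reporter units and exogenous chimeric NR-Gal4 proteins; 24 h compound exposure. Reporter mRNA measured by RT-PCR, 6-FAM labelling, HpaI digestion and capillary electrophoresis; gain of signal versus DMSO.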

[3] = ATG_XTT_Cytotoxicity: Cytotoxicity Assessment in the Attagene TRANS-FACTORIAL HepG2 Assay (AID 2283584)
Method in brief: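 HepG2 cells transiently transfected with GAL4-UAS multiple reporter units, dosed 24 h; cytotoxicity read by XTT as loss of signal versus DMSO baseline.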

[4] = target: Cellular tumor antigen p53 (Homo sapiens) (UniProt P04637); assay: TOX21_p53_BLA_p2_ratio: Tox21 HCT-116 p53 Agonism Beta-lactamase Assay, Ratio, Phase 2 (AID 2283592)
Method in brief: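 HCT-116 cells with p53-responsive beta-lactamase reporter, 4000 cells/well, preincubated 5 h, then compound in DMSO (217-fold dilution) for 16 h at 37C. CCF4-AM substrate 2 h at room temperature; 460/530 nm emission ratio fitted upward versus DMSO.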

[5] = TOX21_p53_BLA_p3_viability: Viability Assessment in the Tox21 HCT-116 p53 Agonism Beta-lactamase Assay, Phase 3 (AID 2283593);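 also: cells exposed to compound for 16 h before reading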
Method in brief: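 HCT-116 cells (4000/well) rested 5 h at 37C, then got DMSO compounds by pin tool (217-fold dilution) for 16 h at 37C, 5% CO2. After the bla read, CellTiter-Glo was added and luminescence read at 30 min, room temperature.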

[6] = target: Cellular tumor antigen p53 (Homo sapiens) (UniProt P04637); assay: TOX21_p53_BLA_p3_ratio: Tox21 HCT-116 p53 Agonism Beta-lactamase Assay, Ratio, Phase 3 (AID 2283596)
Method in brief: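 HCT116 p53-bla cells (4000/well) given compound in DMSO (217-fold dilution) after 5 h, incubated 16 h at 37C. CCF4-AM substrate 2 h at room temperature; 460/530 nm emission ratio, gain fitted against DMSO.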

[7] = TOX21_p53_BLA_p4_viability: Viability Assessment in the Tox21 HCT-116 p53 Agonism Beta-lactamase Assay, Phase 4 (AID 2283597);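 also: hits lower the luminescence signal meaning cytotoxicity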
Method in brief: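 HCT-116 p53-bla cells, 4000/well, dosed after 5 h attachment and incubated 16 h at 37 °C, 5% CO2. Viability from CellTiter-Glo ATP luminescence after 30 min at room temperature, taken after the beta-lactamase read; loss of signal indicates cytotoxicity.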

[8] = target: Cellular tumor antigen p53 (Homo sapiens) (UniProt P04637); assay: TOX21_p53_BLA_p5_ratio: Tox21 HCT-116 p53 Agonism Beta-lactamase Assay, Ratio, Phase 5 (AID 2283599)
Method in brief: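 HCT-116 cells carrying a p53-inducible beta-lactamase reporter were seeded at 4000 cells/well and dosed after 5 h with compound in DMSO (217-fold dilution). After 16 h at 37C, CCF4-AM substrate was added for 2 h, and the 460/530 nm emission ratio was scored as gain-of-signal versus DMSO.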

[9] = CCTE_Harrill_HTTr_CellCount_MCF7: CCTE's Cell Proliferation Assessment for the High-Throughput Transcriptomics (HTTr) Platform, Harrill Lab (AID 2284012);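 also: cells exposed to compound for six hours; intended direction is loss of nuclei count meaning fewer cells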
Method in brief: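 MCF-7 cells were exposed for 6 h to an eight-point dilution series; Hoechst-labeled nuclei were counted by high content imaging. Curves were fitted bidirectionally against DMSO as negative control and baseline, with signal loss indicating reduced cell count.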

[10] = ATG_ERE_CIS: Attagene CIS-FACTORIAL HepG2 Assay for Estrogen Response Element (ERE) (AID 2282940; active = hit-call score of the fitted dose curve at least 0.9, where 1 is the maximum; inactive = score below 0.9); conditions: HepG2 ERE cis-reporter, Attagene RNA transcript; actives raise or lower the signal
Method in brief: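 After 24 h compound treatment, RNA from transfected HepG2 cells was reverse-transcribed, reporter cDNA PCR-amplified, FAM-labelled, HpaI-cut and resolved by capillary electrophoresis. ERE-driven cis reporter transcripts reflect endogenous factors; gain or loss scored against DMSO.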

[11] = target: Bile acid receptor (Homo sapiens) (UniProt Q96RI1); assay: ATG_IR1_CIS: Attagene CIS-FACTORIAL HepG2 Assay for human Nuclear Receptor Subfamily 1 Group H Member 4 (NR1H4), IR1 submotif (AID 2282946; active = hit-call score of the fitted dose curve at least 0.9, where 1 is the maximum; inactive = score below 0.9); conditions: IR1 reporter transcription, actives raise or lower the signal
Method in brief: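 Transient MRTU transfection, HepG2; 24 h dosing; RNA → RT-PCR → 6-FAM primer extension → HpaI digest → capillary electrophoresis fluorescence. Gain/loss of signal fitted relative to DMSO.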

[12] = target: human RAR-related Orphan Receptor beta (RORb), RORB (gene 6096) (UniProt Q92753); assay: ATG_RORb_TRANS: Attagene TRANS-FACTORIAL HepG2 Assay for human RAR-related Orphan Receptor beta (RORb) (AID 2283010);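 as to AC50: potency for increased reporter mRNA meaning activation of RORb-Gal4 chimera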
Method in brief: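 HepG2 cells were transiently transfected with multiplexed GAL4-UAS reporter units expressing chimeric nuclear receptor–GAL4 proteins, then dosed for 24 h. Reporter mRNA was quantified by RT-PCR with fluorescent labelling and capillary electrophoresis; gain of signal was fitted relative to DMSO.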

[13] = target: human RAR-related Orphan Receptor gamma (RORg), RORC (gene 6097) (UniProt P51449); assay: ATG_RORg_TRANS: Attagene TRANS-FACTORIAL HepG2 Assay for human RAR-related Orphan Receptor gamma (RORg) (AID 2283011)
Method in brief: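 HepG2 cells transiently transfected with GAL4-UAS reporter units and chimeric RORg-Gal4 construct; after 24 h chemical exposure, reporter mRNA measured by RT-PCR with fluorescent capillary electrophoresis, gain of signal fitted against DMSO.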

[14] = target: Nuclear receptor subfamily 1 group I member 3 (Homo sapiens) (UniProt Q14994); assay: ATG_CAR_TRANS: Attagene TRANS-FACTORIAL HepG2 Assay for human Constitutive Androstane Receptor (CAR) (AID 2282969); conditions: HepG2 Attagene TRANS-FACTORIAL CAR reporter;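 also: activators raise reporter mRNA above DMSO so AC50 marks induction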
Method in brief: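 HepG2 cells transiently transfected with multiplexed GAL4-UAS reporter units expressing chimeric NR-Gal4 proteins; compound exposure 24 h. Reporter mRNA measured by RT-PCR, 6-FAM labelling, HpaI digestion and capillary electrophoresis; gain-of-signal fitted against DMSO baseline.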

[15] = target: Hepatocyte nuclear factor 4-alpha (Homo sapiens) (UniProt P41235); assay: ATG_HNF4a_TRANS: Attagene TRANS-FACTORIAL HepG2 Assay for human Hepatocyte Nuclear Factor 4 alpha (HNF4a) (AID 2282982); conditions: HepG2 HNF4a transactivation reporter, mRNA readout
Method in brief: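 HepG2 cells transiently transfected with multiplexed GAL4-UAS reporter units responsive to chimeric NR-GAL4 proteins; compound exposure 24 h. Reporter mRNA quantified by RT-PCR, 6-FAM labelling, HpaI digestion and capillary electrophoresis; gain of signal versus DMSO baseline.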

[16] = TOX21_p53_BLA_p2_viability: Viability Assessment in the Tox21 HCT-116 p53 Agonism Beta-lactamase Assay, Phase 2 (AID 2283591);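 also: compound exposure lasted 16 h at 37 °C; actives lower the ATP signal meaning cytotoxicity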
Method in brief: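 HCT-116 p53-bla cells (4000/well) rested 5 h at 37C, then received compounds in DMSO (217-fold dilution) for 16 h at 37C, 5% CO2. After the CCF4 read, CellTiter-Glo was added; ATP luminescence was read after 30 min at room temperature.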

[17] = target: Cellular tumor antigen p53 (Homo sapiens) (UniProt P04637); assay: TOX21_p53_BLA_p4_ratio: Tox21 HCT-116 p53 Agonism Beta-lactamase Assay, Ratio, Phase 4 (AID 2283601)
Method in brief: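 HCT116 cells carrying an inducible beta-lactamase reporter were plated at 4000 cells/well, rested 5 h, then exposed to compounds in DMSO (217-fold dilution) for 16 h at 37C. CCF4-AM substrate was loaded 2 h at room temperature; 460/530 nm emission ratio scored gain-of-signal versus DMSO.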

[18] = ACEA_ER_AUC_viability: ACEA Biosciences xCELLigence Real-Time Cell Analysis on Estrogen Receptor Agonism for Viability (AID 2283782);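 also: continuous compound exposure with impedance area under curve over 80 h; hit means loss of impedance signal meaning reduced cell growth or viability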
Method in brief: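 T-47D human breast cells in phenol red-free RPMI1640 with 10% charcoal-stripped FBS were dosed with an 8-point 1:4 dilution series from 100 uM top final concentration, in duplicate. Impedance-based growth was followed for 80 h; AUC analysed versus DMSO.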

[19] = target: Oxysterols receptor LXR-beta (Homo sapiens) (UniProt P55055); assay: ATG_LXRb_TRANS: Attagene TRANS-FACTORIAL HepG2 Assay for human Liver X Receptor beta (LXRb) (AID 2282981); conditions: HepG2 Attagene TRANS GAL4-LXRb reporter, mRNA
Method in brief: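 HepG2 cells transiently transfected with multiple reporter transcription units carrying chimeric NR-Gal4 proteins acting on GAL4-UAS reporters; compound exposure 24 h. Reporter mRNA quantified by RT-PCR, 6-FAM labelling, HpaI digestion and capillary electrophoresis; gain of signal versus DMSO.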

[20] = target: Oxysterols receptor LXR-alpha (Homo sapiens) (UniProt Q13133); assay: ATG_LXRa_TRANS: Attagene TRANS-FACTORIAL HepG2 Assay for human Liver X Receptor alpha (LXRa) (AID 2282980); conditions: HepG2 Attagene TRANS reporter, LXRa transactivation
Method in brief: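 HepG2 cells transiently transfected with GAL4-UAS reporter units for chimeric NR-Gal4 proteins, exposed to chemicals for 24 h. Reporter mRNA quantified by RT-PCR and capillary electrophoresis; gain of signal fitted relative to DMSO.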

Measured: AC50

Nuclear receptor subfamily 1 group I member 3 (Homo sapiens), sequence (Q14994 whole entry, looked up, the tested form may be a part): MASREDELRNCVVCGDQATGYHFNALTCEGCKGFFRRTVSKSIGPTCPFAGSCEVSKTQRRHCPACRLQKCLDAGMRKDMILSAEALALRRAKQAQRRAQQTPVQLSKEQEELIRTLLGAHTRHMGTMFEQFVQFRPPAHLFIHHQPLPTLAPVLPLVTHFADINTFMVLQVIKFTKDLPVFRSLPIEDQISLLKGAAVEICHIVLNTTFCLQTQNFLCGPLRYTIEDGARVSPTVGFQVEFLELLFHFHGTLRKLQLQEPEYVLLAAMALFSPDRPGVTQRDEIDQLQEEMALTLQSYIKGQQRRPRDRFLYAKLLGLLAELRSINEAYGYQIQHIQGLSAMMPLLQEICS
human RAR-related Orphan Receptor gamma (RORg), RORC (gene 6097), sequence (P51449 whole entry, looked up, the tested form may be a part): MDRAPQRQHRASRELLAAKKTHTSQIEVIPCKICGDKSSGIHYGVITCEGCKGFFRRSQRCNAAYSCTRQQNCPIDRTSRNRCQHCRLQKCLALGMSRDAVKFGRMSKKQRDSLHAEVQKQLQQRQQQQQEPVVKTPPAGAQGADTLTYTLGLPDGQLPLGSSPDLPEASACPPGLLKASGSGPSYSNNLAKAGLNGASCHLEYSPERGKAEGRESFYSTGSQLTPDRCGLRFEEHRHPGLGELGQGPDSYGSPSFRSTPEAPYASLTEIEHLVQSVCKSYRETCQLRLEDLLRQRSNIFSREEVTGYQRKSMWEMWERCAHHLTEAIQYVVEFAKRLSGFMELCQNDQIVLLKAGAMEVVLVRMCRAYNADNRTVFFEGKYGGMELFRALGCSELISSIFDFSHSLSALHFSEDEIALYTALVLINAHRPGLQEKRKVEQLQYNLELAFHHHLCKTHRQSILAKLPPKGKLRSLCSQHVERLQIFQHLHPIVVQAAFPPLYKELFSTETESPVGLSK
Glucocorticoid receptor (Homo sapiens), sequence (P04150 whole entry, looked up, the tested form may be a part): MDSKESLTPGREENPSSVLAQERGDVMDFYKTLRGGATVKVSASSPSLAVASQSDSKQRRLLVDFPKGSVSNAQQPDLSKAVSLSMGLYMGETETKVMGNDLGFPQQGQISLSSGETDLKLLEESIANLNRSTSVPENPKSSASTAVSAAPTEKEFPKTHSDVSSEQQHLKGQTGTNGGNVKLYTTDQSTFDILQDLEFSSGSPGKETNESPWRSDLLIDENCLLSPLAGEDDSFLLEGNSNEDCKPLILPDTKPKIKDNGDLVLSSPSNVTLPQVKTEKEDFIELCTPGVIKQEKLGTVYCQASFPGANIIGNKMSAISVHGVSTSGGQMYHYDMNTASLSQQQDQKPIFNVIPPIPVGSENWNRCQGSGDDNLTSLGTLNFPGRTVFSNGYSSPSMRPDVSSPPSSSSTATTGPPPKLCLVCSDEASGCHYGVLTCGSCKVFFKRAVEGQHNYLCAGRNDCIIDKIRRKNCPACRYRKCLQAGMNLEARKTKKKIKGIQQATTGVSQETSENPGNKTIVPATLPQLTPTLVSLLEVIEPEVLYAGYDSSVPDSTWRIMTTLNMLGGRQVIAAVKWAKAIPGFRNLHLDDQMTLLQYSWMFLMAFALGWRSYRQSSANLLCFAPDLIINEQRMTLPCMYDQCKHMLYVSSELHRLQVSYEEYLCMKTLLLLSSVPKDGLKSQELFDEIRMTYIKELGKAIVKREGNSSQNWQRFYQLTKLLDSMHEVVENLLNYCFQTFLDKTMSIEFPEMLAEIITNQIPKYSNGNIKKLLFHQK
Bile acid receptor (Homo sapiens), sequence (Q96RI1 whole entry, looked up): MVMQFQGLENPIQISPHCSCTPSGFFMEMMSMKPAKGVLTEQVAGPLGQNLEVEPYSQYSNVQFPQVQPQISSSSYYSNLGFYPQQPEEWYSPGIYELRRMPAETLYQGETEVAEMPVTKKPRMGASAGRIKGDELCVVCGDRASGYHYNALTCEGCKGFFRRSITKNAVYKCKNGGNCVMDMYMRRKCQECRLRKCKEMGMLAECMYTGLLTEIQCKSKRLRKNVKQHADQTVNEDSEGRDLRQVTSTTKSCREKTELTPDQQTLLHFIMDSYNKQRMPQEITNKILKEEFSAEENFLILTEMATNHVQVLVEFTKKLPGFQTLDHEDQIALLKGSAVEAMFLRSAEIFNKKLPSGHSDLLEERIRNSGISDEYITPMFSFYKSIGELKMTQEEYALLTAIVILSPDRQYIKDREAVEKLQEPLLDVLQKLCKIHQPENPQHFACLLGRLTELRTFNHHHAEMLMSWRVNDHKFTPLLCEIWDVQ
Oxysterols receptor LXR-beta (Homo sapiens), sequence (P55055 whole entry, looked up, the tested form may be a part): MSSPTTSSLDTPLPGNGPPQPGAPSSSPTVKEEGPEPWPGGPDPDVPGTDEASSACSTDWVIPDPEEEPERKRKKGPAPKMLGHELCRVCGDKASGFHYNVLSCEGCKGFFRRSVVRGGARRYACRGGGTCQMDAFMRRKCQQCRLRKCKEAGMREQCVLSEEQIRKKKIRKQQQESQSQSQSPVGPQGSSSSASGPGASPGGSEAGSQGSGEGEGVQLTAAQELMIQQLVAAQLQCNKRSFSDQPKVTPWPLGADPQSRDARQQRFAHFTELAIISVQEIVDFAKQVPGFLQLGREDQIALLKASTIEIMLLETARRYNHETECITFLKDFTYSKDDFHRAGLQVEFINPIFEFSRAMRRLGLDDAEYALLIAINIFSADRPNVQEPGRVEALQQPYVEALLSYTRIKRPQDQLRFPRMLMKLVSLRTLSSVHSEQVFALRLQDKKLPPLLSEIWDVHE
human Peroxisome Proliferator-activated Receptor delta (PPARd), PPARD (gene 5467), sequence (Q03181 whole entry, looked up, the tested form may be a part): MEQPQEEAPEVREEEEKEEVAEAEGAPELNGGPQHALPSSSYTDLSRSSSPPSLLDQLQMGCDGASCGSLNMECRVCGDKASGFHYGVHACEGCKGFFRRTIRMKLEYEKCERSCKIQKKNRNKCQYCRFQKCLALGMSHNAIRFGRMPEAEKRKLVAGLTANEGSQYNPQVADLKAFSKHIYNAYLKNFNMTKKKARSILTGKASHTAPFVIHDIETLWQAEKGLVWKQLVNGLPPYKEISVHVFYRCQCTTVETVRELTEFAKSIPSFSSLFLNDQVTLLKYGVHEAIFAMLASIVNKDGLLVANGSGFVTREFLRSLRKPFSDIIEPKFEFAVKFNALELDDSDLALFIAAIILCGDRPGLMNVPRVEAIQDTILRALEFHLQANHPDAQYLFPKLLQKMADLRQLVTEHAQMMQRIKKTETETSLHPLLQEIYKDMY
Hepatocyte nuclear factor 4-alpha (Homo sapiens), sequence (P41235 whole entry, looked up, the tested form may be a part): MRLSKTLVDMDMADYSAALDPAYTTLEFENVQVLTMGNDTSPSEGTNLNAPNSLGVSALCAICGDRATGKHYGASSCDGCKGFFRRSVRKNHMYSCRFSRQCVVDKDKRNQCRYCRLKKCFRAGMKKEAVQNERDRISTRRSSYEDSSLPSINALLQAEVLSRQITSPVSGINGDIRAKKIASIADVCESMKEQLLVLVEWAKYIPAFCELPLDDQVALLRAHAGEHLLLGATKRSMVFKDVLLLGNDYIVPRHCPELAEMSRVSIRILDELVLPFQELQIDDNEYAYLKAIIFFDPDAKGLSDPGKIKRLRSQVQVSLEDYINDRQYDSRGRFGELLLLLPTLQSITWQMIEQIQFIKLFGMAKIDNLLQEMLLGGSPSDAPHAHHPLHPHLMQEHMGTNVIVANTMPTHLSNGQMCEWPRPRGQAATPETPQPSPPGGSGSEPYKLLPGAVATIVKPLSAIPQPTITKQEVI
Cellular tumor antigen p53 (Homo sapiens), sequence (P04637 whole entry, looked up): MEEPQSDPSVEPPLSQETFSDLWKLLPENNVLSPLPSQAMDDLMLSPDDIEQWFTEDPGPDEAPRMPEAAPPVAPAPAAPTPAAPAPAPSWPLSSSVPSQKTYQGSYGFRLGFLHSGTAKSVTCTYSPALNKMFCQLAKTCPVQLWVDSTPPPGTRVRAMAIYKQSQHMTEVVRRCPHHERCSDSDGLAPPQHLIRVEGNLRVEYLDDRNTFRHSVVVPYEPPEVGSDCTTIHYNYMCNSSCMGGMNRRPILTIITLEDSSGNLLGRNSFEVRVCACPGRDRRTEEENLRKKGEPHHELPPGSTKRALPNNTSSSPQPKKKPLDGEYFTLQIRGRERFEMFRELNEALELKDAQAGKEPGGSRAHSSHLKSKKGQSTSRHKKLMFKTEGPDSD
human RAR-related Orphan Receptor beta (RORb), RORB (gene 6096), sequence (Q92753 whole entry, looked up, the tested form may be a part): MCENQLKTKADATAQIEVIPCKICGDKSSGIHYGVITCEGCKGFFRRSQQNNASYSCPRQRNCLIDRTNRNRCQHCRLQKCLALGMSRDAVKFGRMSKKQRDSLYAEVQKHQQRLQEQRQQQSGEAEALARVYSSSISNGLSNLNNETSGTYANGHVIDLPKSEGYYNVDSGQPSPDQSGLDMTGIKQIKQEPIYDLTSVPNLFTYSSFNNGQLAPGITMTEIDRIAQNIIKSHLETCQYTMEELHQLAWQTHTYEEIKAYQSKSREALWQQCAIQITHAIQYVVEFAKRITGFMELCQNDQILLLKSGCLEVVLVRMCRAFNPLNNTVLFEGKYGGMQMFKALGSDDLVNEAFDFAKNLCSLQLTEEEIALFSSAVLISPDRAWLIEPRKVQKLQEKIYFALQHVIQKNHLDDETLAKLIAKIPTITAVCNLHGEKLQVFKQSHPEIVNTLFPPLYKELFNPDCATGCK
Oxysterols receptor LXR-alpha (Homo sapiens), sequence (Q13133 whole entry, looked up, the tested form may be a part): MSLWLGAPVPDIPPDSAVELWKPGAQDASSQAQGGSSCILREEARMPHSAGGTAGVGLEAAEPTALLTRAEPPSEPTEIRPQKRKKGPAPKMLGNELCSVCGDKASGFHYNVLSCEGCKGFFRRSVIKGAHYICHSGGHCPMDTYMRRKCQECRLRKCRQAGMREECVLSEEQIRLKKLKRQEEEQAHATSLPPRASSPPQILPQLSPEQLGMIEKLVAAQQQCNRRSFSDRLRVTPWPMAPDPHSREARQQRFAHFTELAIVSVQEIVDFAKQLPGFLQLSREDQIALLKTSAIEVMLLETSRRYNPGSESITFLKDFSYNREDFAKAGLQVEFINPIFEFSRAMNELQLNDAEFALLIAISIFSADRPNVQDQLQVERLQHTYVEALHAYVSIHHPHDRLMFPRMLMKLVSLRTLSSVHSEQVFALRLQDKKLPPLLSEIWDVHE

Oc1cc(Cl)ccc1Cl
inactive: [1] | [2] | [3] | [4] | [5] | [6] | [7] | [8] | [9]

CCc1cc(C)cc(CC)c1-c1c(OC(=O)C(C)(C)C)n2n(c1=O)CCOCC2
inactive: [10] | [11] | [2] | [12] | [13]

C=Cc1cccc(CCl)c1
inactive: [10] | [11] | [14] | [15] | [13] | [16] | [5] | [6] | [7] | [8] | [17]

CN1C(=O)CCS(=O)(=O)C1c1ccc(Cl)cc1 (stereo not drawn)
inactive: [2] | [3] | [9]

O=C(CCN1CC1)OCC(CO)(COC(=O)CCN1CC1)COC(=O)CCN1CC1
inactive: [11] | [1] | [12] | [3] | [4] | [5] | [6] | [8] | [17]
active: [18] 63.1 µM

Cc1ccccc1CCl
inactive: [14] | [1] | [19] | [2] | [12] | [13] | [4] | [6] | [8] | [17] | [18]

C[C@]12CC[C@H](O)C[C@H]1CC[C@@H]1[C@@H]2C[C@@H](O)[C@]2(C)[C@@H](C3=CC(=O)OC3)CC[C@]12O
active: [12] 1.29 µM
inactive: [11] | [20] | [19] | [15] | [2] | [13] | [3]

CC(C)(Cl)Cl
not listed: [1] | [7] | [10] | [11] | [12] | [13] | [15] | [16]
inactive: all other assays above

CNC(=N[N+](=O)[O-])NCC1CCOC1 (stereo not drawn)
inactive: [11] | [1] | [12] | [13] | [3] | [6] | [7] | [8] | [17]

CC1(C)CC(=O)CC(C)(C)N1[O]
inactive: [11] | [14] | [19] | [2] | [3] | [16] | [4] | [7] | [17]

O=S(=O)(O)OOS(=O)(=O)O
inactive: [19] | [2] | [13] | [3]

O=[N+]([O-])O
inactive: [15] | [3] | [16] | [5] | [7] | [18] | [9]
